Source: PubChem BioAssay (NCATS)
Records with an inconclusive call do not appear. The source made the active and inactive calls. Calls follow the shape of the dose curve; as a rule, active = well fitted cell-killing curve with a large enough effect; inconclusive = small, poorly fitted or top-dose-only effect, or effect the other way; inactive = no such curve, though single readings can be large or run the other way.

Assay: Quantitative High-Throughput drug screen in 47 multiple myeloma cell lines against the NCATS MIPE library collection: KHM11_PLB cell viability assay (AID 1918962); also: nearly all actives have a fitted effect of over 35% in size
Details: KHM11 myeloma cell viability, CellTiter-Glo ATP luminescence, 48 h; series mostly up to 45.8 µM; viability, % of DMSO control: at the top concentration
Text: PI: Beverly A. Mock Ph.D.
Laboratory of Cancer Biology and Genetics,
Center for Cancer Research, National Cancer Institute,
National Institute of Health, Bethesda, Maryland
Drug resistance and disease progression are common in multiple myeloma (MM) patients, underscoring the need for new therapeutic combinations. […] We hypothesized that effective combinations would reduce MYC expression and enhance p16 activity. […] These preclinical data identify potentially useful drug combinations for evaluation in drug-resistant MM and reveal potential mechanisms of combined drug sensitivity.
Described herein is the primary MIPE qHTS used to cherrypick compounds. Validated compounds were then further tested for potential synergistic activiy.
[1] Peat TJ, Gaikwad SM, Dubois W, Gyabaah-Kessie N, Zhang S, Gorjifard S, Phyo Z, Andres M, Hughitt VK, Simpson RM, Miller MA, Girvin AT, Taylor A, Williams D, D'Antonio N, Zhang Y, Rajagopalan A, Flietner E, Wilson K, Zhang X, Shinn P, Klumpp-Thomas C, McKnight C, Itkin Z, Chen L, Kazandijian D, Zhang J, Michalowski AM, Simmons JK, Keats J, Thomas CJ, Mock BA. Drug combinations identified by high-throughput screening promote cell cycle transition and upregulate Smad pathways in myeloma. Cancer Lett. 2023 Aug 1;568:216284. doi: 10.1016/j.canlet.2023.216284. Epub 2023 Jun 24. PMID: 37356470; PMCID: PMC10408729.
SEQUENCE No. (e.g., 1, 2, 3, etc.); […] (e.g., Cells, Incubation, Reagent, etc.); VALUE and DESCRIPTION.
1; Cells; 5 uL; white, solid bottom 1536-well Greiner assay plate.
2; Compounds; 23 nL; Kalypsis pin tool (Wako USA) equipped with a 1536-well pin head to transfer to the assay plates.
3; Incubation; 48 hours; 37C incubation.
4; Reagent;5uL; CellTiter Glo (Promega).
5; Detector; 425V; Luminescence; Viewlux PerkinElmer.
NOTES (numbers refer to Sequence numbers above)
1. The cell-based screening methods employed in this study were like those previously published. Briefly, the corresponding myeloma cell lines were screened in 1,536-well plates with 500 cells, 5-uL per well for inhibition of cell viability (assessed by measuring ATP levels with CellTiterGlo).
2. NCATS MIPE 4.0 library of approved and investigational drugs were added using the Kalypsis pin tool. Wells treated with DMSO only for 100% viability and media only wells for 0% viability were used as controls.
3. The assay plates were covered and incubated for 48 hours in a 37C, 5% CO2 incubator with controlled humidity.
4. After 48 hours, CellTilter-GloTM luminescent substrate mix (Promega) reagent was added to the assay plate and plates we incubated for 5 min at room temperature.
5. Signal was measured as median relative luminescence units on a ViewLux (PerkinElmer) multiplate reader.
[1] Heske CM, Davis MI, Baumgart JT, Wilson K, Gormally MV, Chen L, Zhang X, Ceribelli M, Duveau DY, Guha R, Ferrer M, Arnaldez FI, Ji J, Tran HL, Zhang Y, Mendoza A, Helman LJ, Thomas CJ. Matrix Screen Identifies Synergistic Combination of PARP Inhibitors and Nicotinamide Phosphoribosyltransferase (NAMPT) Inhibitors in Ewing Sarcoma. Clin Cancer Res. 2017 Dec 1;23(23):7301-7311. doi: 10.1158/1078-0432.CCR-17-1121. Epub 2017 Sep 12. PMID: 28899971; PMCID: PMC6636827.
Potency is read from the fitted curve at half-maximal effect.

| Structure (SMILES) | viability, % of DMSO control | Potency |
| --- | --- | --- |
| CN1CCN(C(=O)O[C@H]2c3nccnc3C(=O)N2c2ccc(Cl)cn2)CC1 | 104% (inactive) | – |
| N[C@@H](Cc1ccc(N(CCCl)CCCl)cc1)C(=O)O | – | 20.9 µM (active) |
| CNCC(O)c1ccc(O)cc1 (stereo not drawn) | 91.3% (inactive) | – |
| COC1(CS(=O)c2ccccc2)CCN(CCc2c[nH]c3ccc(F)cc23)CC1 (stereo not drawn) | 108% (inactive) | – |
| COc1ccc(C(=O)c2c(C)n(CCN3CCOCC3)c3ccccc23)cc1 | 144% (inactive) | – |
| COC[C@H]1OC(=O)c2coc3c2[C@@]1(C)C1=C(C3=O)C2CCC(=O)[C@@]2(C)C[C@H]1OC(C)=O (stereo partly drawn) | – | 3.32 µM (active) |
| Cc1cccc(C)c1NC(=O)CN1CCCC1=O | 99.2% (inactive) | – |
| CNC(=O)c1ccc(N2C(=S)N(c3ccc(C#N)c(C(F)(F)F)c3)C(=O)C23CCC3)cc1F | – | 33.2 µM (active) |
| C#CCN(C)[C@H](C)Cc1ccccc1 | 80.3% (inactive) | – |
| Fc1ccc(C(OCCN2CCN(CCCc3ccccc3)CC2)c2ccc(F)cc2)cc1 | – | 13.2 µM (active) |
| CC(O)(CS(=O)(=O)c1ccc(F)cc1)C(=O)Nc1ccc(C#N)c(C(F)(F)F)c1 (stereo not drawn) | – | 1.87 µM (active) |
| C[C@@H]1O[C@@H](O[C@H]2C[C@@H](O)[C@]3(CO)[C@H]4[C@H](O)C[C@]5(C)[C@@H](C6=CC(=O)OC6)CC[C@]5(O)[C@@H]4CC[C@]3(O)C2)[C@H](O)[C@H](O)[C@H]1O | – | 0.0372 µM (active) |
| CC(C)CC(N(C)C)C1(c2ccc(Cl)cc2)CCC1 (stereo not drawn) | 106% (inactive) | – |
| Cc1sc2c(c1C)C(c1ccc(Cl)cc1)=N[C@@H](CC(=O)OC(C)(C)C)c1nnc(C)n1-2 | – | 0.0083 µM (active) |
| CN(C)[C@@H]1C(=O)C(C(N)=O)=C(O)[C@@]2(O)C(=O)C3=C(O)c4c(O)cccc4[C@@](C)(O)[C@H]3C[C@@H]12 | 106% (inactive) | – |
| O=c1[nH]c2ccccc2n1CCCN1CCC(n2c(=O)[nH]c3cc(Cl)ccc32)CC1 | 148% (inactive) | – |
| CNC(=O)N1N=C(c2ccc(N)cc2)c2cc3c(cc2CC1C)OCO3 (stereo not drawn) | – | 2.96 µM (active) |
| C[C@@H]1[C@@H](C(=O)C[C@H]2O[C@@H]3O[C@]4(C)CC[C@@H]5[C@H](C)CC[C@@H]([C@H]2C)[C@@]35OO4)O[C@@H]2O[C@]3(C)CC[C@H]4[C@H](C)CC[C@@H]1[C@@]24OO3 | – | 0.332 µM (active) |
